Screening results: PubChem, National Center for Advancing Translational Sciences (NCATS)
Shown is part of a subset that was picked to be rich in hits.
12-LOX inh: Primary qHTS assay for inhibitors of human arachidonate 12S-lipoxygenase (ALOX12): Round 2. Polyunsaturated fatty acid lipoxygenase ALOX12 (Homo sapiens), P18054. purified 12hLO, xylenol orange hydroperoxide absorbance. Potency, µM (doses to about 108 µM), inactives show at the top dose activity change, negative = inhibition, hits mostly inhibitors. 580,000 compounds, 1.1% hits. AID 1671190, 2021; also: potency is read from the fitted curve at half-maximal effect
Target sequence (P18054 whole entry, looked up): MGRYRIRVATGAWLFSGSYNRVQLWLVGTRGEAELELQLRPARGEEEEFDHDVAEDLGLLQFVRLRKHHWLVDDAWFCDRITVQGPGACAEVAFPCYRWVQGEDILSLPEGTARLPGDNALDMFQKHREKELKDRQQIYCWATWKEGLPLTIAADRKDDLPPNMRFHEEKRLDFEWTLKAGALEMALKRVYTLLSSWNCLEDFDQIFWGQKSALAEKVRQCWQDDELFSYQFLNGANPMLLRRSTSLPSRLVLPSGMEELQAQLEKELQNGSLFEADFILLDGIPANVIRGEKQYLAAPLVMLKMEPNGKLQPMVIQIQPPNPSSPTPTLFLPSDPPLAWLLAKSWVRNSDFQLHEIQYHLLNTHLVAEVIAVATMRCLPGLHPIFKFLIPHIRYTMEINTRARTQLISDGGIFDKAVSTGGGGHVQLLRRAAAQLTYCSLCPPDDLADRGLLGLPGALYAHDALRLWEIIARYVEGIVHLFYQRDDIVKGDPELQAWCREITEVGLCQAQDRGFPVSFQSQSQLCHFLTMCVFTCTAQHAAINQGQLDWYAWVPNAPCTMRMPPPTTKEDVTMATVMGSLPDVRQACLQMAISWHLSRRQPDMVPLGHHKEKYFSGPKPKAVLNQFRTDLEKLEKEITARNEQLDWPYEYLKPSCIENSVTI
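Hydroperoxide product was detected by ferrous iron/xylenol orange as the 573 to 405 nm absorbance ratio. Arachidonic acid at 40 uM (final) was turned over for 30 min at room temperature by 150 nM human 12hLO, pH 7.0 Hepes buffer, after 15 min compound preincubation.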
TDP1 cell CPT: qHTS for Inhibitors of human tyrosyl-DNA phosphodiesterase 1 (TDP1): qHTS in cells in presence of CPT | AID 686979, 2013 | chicken DT40 Tdp1-/-;hTDP1 cells + 20 nM CPT, ATP luminescence, 48 h | 420,000 compounds, 12% hits | Potency, µM (series often up to 46.2 µM), for the others: at the highest dose activity change, negative = growth inhibition, hits mostly inhibitors; also: potency is read from the fitted curve at half-maximal effect; nearly all actives have a fitted effect of over 55% in size
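Chicken DT40 Tdp1-/- cells stably complemented with human TDP1 were seeded at 400 cells/well in medium containing 20 nM camptothecin, exposed to pin-transferred compounds, and grown at 37 °C for at least 48 hr. Viability was read as ATP luminescence.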
DT40 TDP1 no CPT: qHTS for Inhibitors of human tyrosyl-DNA phosphodiesterase 1 (TDP1): qHTS in cells in absence of CPT | DT40 Tdp1-/- hTDP1 cells, no CPT, ATP luminescence, 48 h | Potency, µM (top dose mostly 46.2 µM), for the others: at the top dose activity change, negative = growth inhibition, hits mostly inhibitors | 420,000 compounds, 15% hits | AID 686978, 2013; also: potency is read from the fitted curve at half-maximal effect; nearly all actives have a fitted effect of over 55% in size
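Luminescent ATP content (CellTiter-Glo) served as the growth readout. Knockout chicken DT40 cells expressing human TDP1 were exposed to compounds without camptothecin for a minimum 48 hr at 37 °C.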
IL-1B inflam inh: qHTS for Inhibitors of Inflammasome Signaling: IL-1-beta AlphaLISA Primary Screen; THP-1 LPS/ATP IL-1B secretion, AlphaLISA, 16 h; stronger effect = lower value; AID 743279, 2014; 360,000 compounds, 4.7% hits; activity change, % at 57.5 µM; in the data active = activity change below about -50%; inconclusive = mostly about -30% to -49%
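Secreted IL-1B measured by AlphaLISA bead assay after 16 h compound exposure of THP-1 cells; compounds (final up to 57.5 uM) added 1 h before LPS (250 ng/mL) and ATP (1.25 mM) stimulation; lower signal means less secretion.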
HT1080 IDH1KD tx: qHTS for induction of synthetic lethality in tumor cells producing 2HG: qHTS for the HT-1080-IDH1KD cell line; HT-1080 IDH1 knockdown viability, ATP luminescence, 48 h; Potency, µM (titrated, usually from 46.1 µM), for the others: at the highest dose activity, negative = toxicity, hits mostly cytotoxic; 360,000 compounds, 2% hits; AID 686971, 2013;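 also: potency is read from the fitted curve at half-maximal effect; 0% = DMSO wells and -100% = cell-free medium wells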
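% activity derives from luminescence (CellTiter-Glo), normalised to DMSO and no-cell wells. HT-1080-IDH1KD cells, 750/well, had 48 h compound exposure at 37 °C.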
HT1080-NT tox: qHTS for induction of synthetic lethality in tumor cells producing 2HG: qHTS for the HT-1080-NT fibrosarcoma cell line | HT-1080-NT fibrosarcoma viability, CellTiter-Glo ATP luminescence, 48 h | Potency, µM (series often up to 46.1 µM), inactives show at the highest dose activity, negative = less viability, actives largely listed as cytotoxic | 360,000 compounds, 1.6% hits | AID 686970, 2013;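 also: NT is the 2HG producing partner of a matched IDH1 knockdown line; potency is read from the fitted curve at half-maximal effect; 0% = DMSO-treated cells and -100% = media-only wells without cells; nearly all actives have a fitted effect of over 55% in size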
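Fibrosarcoma NT cells, 750 per well in 5% FBS RPMI, were exposed to compound for 48 hours. Viability: CellTiter-Glo luminescence.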
The depositor's hits bear a star; i = inactive; ? = inconclusive; . = no result given; [ ] = remark or other dose. Unless noted, calls follow the shape of the dose curve; as a rule, active = well fitted curve in the direction sought with a large enough effect; inconclusive = small, poorly fitted or top-dose-only effect, or another doubt; inactive = no such curve, though single readings can be large; an effect the other way counts as inactive or inconclusive. Unless noted, % is scaled to controls: 0 for no effect and ±100 for the full control effect.

SMILES | 12-LOX inh | TDP1 cell CPT | DT40 TDP1 no CPT | IL-1B inflam inh | HT1080 IDH1KD tx | HT1080-NT tox
c1ccc(CCC2CCCCN2Cc2nc(-c3ccc4c(c3)OCO4)no2)nc1 (stereo not given) | 0% | 16µM* | 21µM* | -28 | -14% | -26%
Cc1ccnc2c(N3C(=O)C4C5c6ccccc6C(c6ccccc65)C4C3=O)cccc12 (stereo not given) | 25% | 21µM* | 16µM* | ? | -22% | 0%
COCCN1CCC(N2CCN(C(=O)c3ccc(F)c(F)c3)CC2)C1=O (stereo not given) | 39% | . | . | . | . | .
COc1cccc(-c2nnc(SCC(=O)Nc3ccc4c(c3)OCO4)n2-n2cccc2)c1 | -20% | . | . | . | . | .
COc1ccc(C)cc1NC(=O)CN1CCN(S(=O)(=O)c2ccc3ccccc3c2)CC1 | -2% | 16µM* | 16µM* | 0 | -1% | 7%
Oc1ccc2ccccc2c1CN(Cc1ccccc1)Cc1ccccc1 | 3.2µM* | . | . | . | . | .
COc1ccc(Cl)cc1NC(=O)c1c(NCc2ccc(C)o2)sc2c1CCC(C)C2 (stereo not given) | 4% | ? | 16µM* | . | . | .
CCOC(=O)CC(=O)CSc1nc2sc(C)cc2c(=O)n1Cc1ccco1 | -3% | 16µM* | 23µM* | 12 | -3% | 3%
Cc1cc(C(=O)C[N+]2(C)CCOCC2)c(C)n1-c1ccc(Br)cc1 | -10% | ? | ? | -69* | 0% | 7%
O=C(c1ccccc1)c1coc2c1C(=O)c1ccccc1C2=O | -3% | ? | ? | -28 | 18µM* | 16µM*
O=C(NC1CCNCC1)c1[nH]ncc1NC(=O)c1c(Cl)cccc1Cl | -36%[57.4 µM] | . | . | . | . | .
CC(=O)c1ccc(NC(=O)C2CCC(CNS(=O)(=O)c3ccc(Br)s3)CC2)cc1 (stereo not given) | ? | 11% | -14% | . | . | .
Cc1onc(-c2ccccc2)c1C(=O)N/N=C/c1ccco1 | 70% | -29% | 0% | 14 | 2% | -7%
CCCN(CC1CC1)c1nc(N)c(C#N)c(CC#N)c1C#N | -16% | ? | 18µM* | 0 | -7% | -5%
Cc1ccc(CN(C)C(=O)Cn2c(=O)c3c(ncn3C3CCCC3)n(Cc3ccccc3)c2=O)o1 | 0% | . | . | . | . | .
CCn1ncc(Br)c1C(=O)Nc1ccc(F)c([N+](=O)[O-])c1 | -23% | -21% | ? | -97* | 16% | 5%
CCc1nnc(CN2CCC(C(=O)Nc3cccc(-c4ccco4)c3)CC2)o1 | 73% | . | . | . | . | .
COc1ccc(NC(=O)N2CCC3(CC2)CC(OCC2CC2)CCO3)cc1 (stereo not given) | 2% | . | . | . | . | .
COC(=O)CC1c2cc(OC)c(OC)cc2CCN1Cc1nc(C2CC2)no1 (stereo not given) | -28% | . | . | . | . | .
C=CCn1cc2c3c(cccc31)[C@H](CC(C)C)N[C@H](C(=O)NC1CCCC1)C2 | -4%[176 µM] | . | . | . | . | .
Cc1ccc2c(NCc3ccco3)nc(NC(C)C)nc2c1 | ? | ? | ? | -111* | 18µM* | 26µM*
O=C(CSc1nnc(NC2CCCCC2)s1)Nc1cc(Cl)ccc1Cl | 6% | . | . | . | . | .
Cc1ccc(-c2noc(CCC(=O)NC3CCN(Cc4ccccc4)CC3)n2)cc1 | ? | 13µM* | ? | ? | -13% | -15%
COC(=O)[C@@]12C[C@@H](CC(=O)N3CCN(C(=O)c4ccco4)CC3)C(=O)N(Cc3ccco3)C1=CCC(C)(C)C2 | 9% | ? | ? | -11 | 3% | 23%
O=C(COC(=O)c1ccc(S(=O)(=O)N2CCCC2)cc1)Nc1ccc(N2CCOCC2)cc1 | ? | 18µM* | ? | 31 | -7% | 16%
SMILES | 12-LOX inh | TDP1 cell CPT | DT40 TDP1 no CPT | IL-1B inflam inh | HT1080 IDH1KD tx | HT1080-NT tox
COc1cc(-c2cnc3c(NC=O)cc(-c4cccc(NC(C)=O)c4)cn23)cc(OC)c1OC | -2% | 0.52µM* | 0.52µM* | 157 | ? | ?
O=[N+]([O-])c1ccc(N/N=C/c2c[nH]c3ccccc23)cc1 | ? | ? | 16µM* | -90* | ? | -25%
Nc1cc(OC(=O)c2c(F)cccc2Cl)nn1S(=O)(=O)c1ccccc1 | -19% | -5% | -5% | -94* | -13% | -7%
COc1ccc(S(=O)(=O)N2CCCc3ccccc32)cc1OC | -6% | ? | -16% | 53 | ? | -21%
C=C(C)C1CC=C(C)/C(=N\NC(=S)Nc2ccccc2)C1 (stereo not given) | 3% | . | . | . | . | .
Nc1nc(-c2ccc(F)cc2)cs1 | -10% | -6% | -14% | -4 | 14% | -5%
CCn1cc(CNC(=O)c2cc(-c3cccc(C)c3)nc3ccccc23)cn1 | -23% | . | . | . | . | .
COc1ccc2[nH]cc(C(=O)CN3CCC(C)CC3)c2c1 | ? | -13% | -17% | -3 | -22% | -9%
CCOC(=O)c1cnc2c(ccc3ccccc32)c1Nc1cccc(OC)c1 | ? | ? | 26µM* | . | . | .
O=C(O)COc1ccc(/C=C/C(=O)c2ccc(C3CCCCC3)cc2)cc1 | -23% | ? | 18µM* | -101* | ? | ?
CC(C)c1ccc(NC(=O)CSc2ncc3c(n2)-c2cc(Cl)ccc2N(C)S3(=O)=O)cc1 | 1% | . | . | . | . | .
CCOc1ccc(NC(=O)c2ccccc2NC(=O)CN2CCCCCC2)cc1 | 2% | -23% | ? | -8 | -6% | -4%
O=C(CN1CCN(C(=O)c2ccc(OCc3cn4ccccc4n3)cc2)CC1)Nc1cccc(F)c1 | 4% | 23µM* | 15µM* | -18 | -14% | 7.3µM*
O=[N+]([O-])c1ccc(C[n+]2ccc(Cc3ccccc3)cc2)cc1 | -14% | 18µM* | 10µM* | -4 | -25% | ?
